According to PubChem BioAssay (NCI):
Compounds without any hit were thinned out: in the full panel of roughly 79,000, 15% have a hit. Activity calls are given as the source filed them. Cut-off read from the data, not from the text of the source: active = growth inhibition above about 70%; inactive = the rest.

Assays:
[1] = NCI Yeast Anticancer Drug Screen. Data for the CLN2oe strain (AID 163);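 note: 0% = growth of vehicle-only control cultures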; conditions: S. cerevisiae CLN2oe strain, hits give high values
How it was run: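 Here, growth inhibition in a cell-cycle-altered yeast strain after compound exposure was quantified against vehicle control growth.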

[2] = NCI Yeast Anticancer Drug Screen. Data for the cln2 rad14 strain (AID 165);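 note: 0% = growth equal to vehicle treated cultures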; conditions: S. cerevisiae cln2 rad14 strain, hits give high values
How it was run: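 Growth of compound-exposed yeast (cln2 rad14 genotype) measured and expressed as inhibition relative to vehicle.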

[3] = NCI Yeast Anticancer Drug Screen. Data for the bub3 strain (AID 167); conditions: S. cerevisiae bub3 mutant strain, hits give high values
How it was run: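 Growth of a checkpoint-deficient yeast mutant is measured after compound exposure. Values represent inhibition relative to vehicle.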

[4] = NCI Yeast Anticancer Drug Screen. Data for the wt2 strain (AID 169);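 note: 0% = growth of vehicle-treated yeast cultures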; conditions: S. cerevisiae wt2 strain growth inhibition, hits give high values
How it was run: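 Genetically defined yeast strains from a DNA-repair/cell-cycle panel were used. Compound-exposed yeast growth was measured, and the inhibition was calculated relative to vehicle treatment.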

[5] = NCI Yeast Anticancer Drug Screen. Data for the mlh1 strain (AID 171);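 note: 0% = growth of vehicle-treated control cultures of the same strain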; conditions: S. cerevisiae mlh1 strain growth inhibition, hits give high values
How it was run: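 Here the genetically defined yeast mutant is grown with each compound, and the extent to which its growth falls below that of vehicle-exposed cells is reported.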

[6] = NCI Yeast Anticancer Drug Screen. Data for the sgs1 strain (AID 173);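 note: 0% = growth of vehicle-only control cultures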; conditions: S. cerevisiae sgs1 mutant, hits give high values
How it was run: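 Relative growth inhibition, referenced to vehicle, was determined in a yeast strain with a defined alteration affecting DNA damage repair or cell cycle control after compound exposure.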

[7] = NCI Yeast Anticancer Drug Screen. Data for the mlh1 rad18 strain (AID 175); conditions: S. cerevisiae mlh1 rad18 strain growth inhibition, hits give high values
How it was run: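 In this whole-cell yeast screen, a strain with altered DNA damage repair is challenged with compound, and its growth is measured against matched vehicle-treated controls.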

[8] = NCI Yeast Anticancer Drug Screen. Data for the rad18 strain (AID 177); conditions: S. cerevisiae rad18 mutant growth inhibition, hits give high values
How it was run: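 Screen uses a yeast strain with a defined lesion in DNA damage repair; compound effect is read as loss of growth compared to untreated vehicle cultures.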

[9] = NCI Yeast Anticancer Drug Screen. Data for the rad52 strain (AID 147);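 note: 0% = growth of vehicle-treated control cultures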; conditions: S. cerevisiae rad52 mutant growth inhibition, hits give high values
How it was run: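 Measured: yeast growth inhibition. System: strain with a defined DNA damage repair alteration. Reference: vehicle-treated control cultures.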

[10] = NCI Yeast Anticancer Drug Screen. Data for the rad50EPP+ strain (AID 151);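 note: 0% = growth of vehicle-treated control cultures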; conditions: S. cerevisiae rad50 mutant strain, hits give high values
How it was run: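 One strain with a rad50 alteration (rad50EPP+) was compound-treated, its growth then compared to that of vehicle controls.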

[11] = NCI Yeast Anticancer Drug Screen. Data for the rad50 strain (AID 155);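 note: 0% = growth of vehicle-only cultures of the same strain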; conditions: S. cerevisiae rad50 strain growth inhibition, hits give high values
How it was run: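 Compounds were tested on a yeast strain with an engineered DNA damage repair alteration; the reported value is growth inhibition normalised to vehicle treatment.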

[12] = NCI Yeast Anticancer Drug Screen. Data for the mec2-1 strain (AID 157); conditions: S. cerevisiae mec2-1 strain, hits give high values
How it was run: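 Test agents were screened against the mec2-1 yeast strain, with defined DNA repair or cell cycle alteration. Growth was scored as inhibition against vehicle-only controls.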

[13] = NCI Yeast Anticancer Drug Screen. Data for the wt1 strain (AID 149);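 note: 0% = growth of vehicle-treated wt1 cultures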; conditions: S. cerevisiae wt1 strain (SPY 50644) growth inhibition, hits give high values
How it was run: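 Readout: yeast growth inhibition, normalised to vehicle controls, in the wt1 strain exposed to test compounds.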

[14] = NCI Yeast Anticancer Drug Screen. Data for the mgt1 strain (AID 153); conditions: S. cerevisiae mgt1 mutant growth inhibition, hits give high values
How it was run: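 After exposure of the mgt1 yeast mutant to compound, growth was measured and reported as inhibition compared with vehicle controls.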

[15] = NCI Yeast Anticancer Drug Screen. Data for the rad14 strain (AID 159);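 note: 0% = growth of vehicle-treated control cultures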; conditions: S. cerevisiae rad14 strain growth inhibition, hits give high values
How it was run: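 Compound-treated yeast with a defined DNA-repair lesion; growth inhibition normalised to vehicle-treated cultures.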

[16] = NCI Yeast Anticancer Drug Screen. Data for the sgs1 mgt1 strain (AID 161);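 note: 0% = growth of cultures given vehicle only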; conditions: S. cerevisiae sgs1 mgt1 strain, hits give high values
How it was run: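 Mutant yeast exposed to compound; growth scored against vehicle-only wells.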

[17] = at 5.0 µM (retest, dose inferred, filed as 0.5)
[18] = at 50.0 µM (retest, dose inferred, filed as 5.0)

Measured: growth inhibition

NC(=O)C(=O)NNc1ccccc1
active: [1]; at 100.0 µM 96% | [2]; at 50.0 µM 80.8% | [3]; at 33.0 µM 95% | [3]; at 50.0 µM 92.2% | [3]; at 100.0 µM 97% | [4]; at 100.0 µM 97% | [5]; at 33.0 µM 75% | [5]; at 100.0 µM 98% | [6]; at 33.0 µM 92% | [6]; at 100.0 µM 98% | [7]; [18] 89% | [7]; at 50.0 µM 82.7% | [8]; at 33.0 µM 92% | [8]; at 100.0 µM 97%
inactive: [1]; at 3.7 µM 4% | [1]; at 11.0 µM 41% | [1]; at 33.0 µM 67% | [2]; [17] 9% | [2]; [18] 32% | [3]; at 1.2 µM -3% | [3]; at 3.7 µM 6% | [3]; [17] 27% | [3]; at 11.0 µM 64% | [3]; [18] 66% | [4]; at 1.2 µM 3% | [4]; at 3.7 µM 13% | [4]; at 11.0 µM 34% | [4]; at 33.0 µM 60% | [5]; at 1.2 µM 3% | [5]; at 3.7 µM 5% | [5]; at 11.0 µM 31% | [6]; at 1.2 µM 3% | [6]; at 3.7 µM 14% | [6]; at 11.0 µM 59% | [7]; [17] 45% | [8]; at 1.2 µM 6% | [8]; at 3.7 µM 17% | [8]; at 11.0 µM 65%

CCC(C)OC(=O)Nc1ccc(C)c(NC(=O)OC(C)CC)c1 (stereo unspecified)
inactive: [9]; at 1.2 µM -1% | [9]; at 3.7 µM -1% | [9]; at 11.0 µM 3% | [9]; at 33.0 µM 9% | [10]; at 1.2 µM -2% | [10]; at 3.7 µM -5% | [10]; at 11.0 µM -1% | [10]; at 33.0 µM 11% | [11]; at 1.2 µM 1% | [11]; at 3.7 µM 1% | [11]; [17] 4% | [11]; at 11.0 µM 2% | [11]; at 33.0 µM 9% | [11]; at 50.0 µM 54% | [12]; at 1.2 µM -2% | [12]; at 3.7 µM 0% | [12]; [17] -11% | [12]; at 11.0 µM -2% | [12]; at 33.0 µM 2% | [12]; [18] 18% | [1]; at 1.2 µM 3% | [1]; at 3.7 µM 2% | [1]; at 11.0 µM 7% | [1]; at 33.0 µM 22% | [2]; [17] -4% | [3]; at 1.2 µM -3% | [3]; at 3.7 µM -2% | [3]; [17] 2% | [3]; at 11.0 µM -3% | [3]; at 33.0 µM 4% | [4]; at 1.2 µM 0% | [4]; at 3.7 µM 1% | [4]; at 11.0 µM -2% | [4]; at 33.0 µM 6% | [5]; at 1.2 µM -1% | [5]; at 3.7 µM -3% | [5]; at 11.0 µM -5% | [5]; at 33.0 µM 2% | [6]; at 1.2 µM -5% | [6]; at 3.7 µM -5% | [6]; at 11.0 µM -5% | [6]; at 33.0 µM 9% | [7]; [17] 12% | [8]; at 1.2 µM -4% | [8]; at 3.7 µM -5% | [8]; at 11.0 µM -8% | [8]; at 33.0 µM 6%
active: [9]; at 100.0 µM 96% | [10]; at 100.0 µM 74% | [11]; [18] 76% | [11]; at 100.0 µM 96% | [12]; at 50.0 µM 76% | [12]; at 100.0 µM 90% | [1]; at 100.0 µM 95% | [2]; [18] 74% | [2]; at 50.0 µM 80% | [3]; [18] 83% | [3]; at 50.0 µM 75% | [3]; at 100.0 µM 94% | [4]; at 100.0 µM 96% | [5]; at 100.0 µM 96% | [6]; at 100.0 µM 96% | [7]; [18] 89% | [7]; at 50.0 µM 79.5% | [8]; at 100.0 µM 96%

OCC(CO)C(c1cccc2ccccc12)c1cccc2ccccc12
active: [13]; at 11.0 µM 98% | [13]; at 33.0 µM 99% | [13]; at 100.0 µM 94% | [14]; at 11.0 µM 98% | [14]; at 33.0 µM 99% | [14]; at 100.0 µM 93% | [11]; at 11.0 µM 98% | [11]; at 33.0 µM 98% | [11]; [18] 99% | [11]; at 50.0 µM 99.3% | [11]; at 100.0 µM 88% | [12]; at 11.0 µM 98% | [12]; at 33.0 µM 99% | [12]; [18] 99% | [12]; at 50.0 µM 99.2% | [12]; at 100.0 µM 92% | [15]; at 11.0 µM 99% | [15]; at 33.0 µM 99% | [15]; at 100.0 µM 90% | [16]; [18] 100% | [16]; at 50.0 µM 99.2% | [2]; [18] 97% | [2]; at 50.0 µM 99.2% | [3]; at 11.0 µM 98% | [3]; at 33.0 µM 99% | [3]; [18] 99% | [3]; at 50.0 µM 99.3% | [3]; at 100.0 µM 89% | [5]; at 11.0 µM 99% | [5]; at 33.0 µM 99% | [5]; at 100.0 µM 92% | [6]; at 11.0 µM 98% | [6]; at 33.0 µM 99% | [6]; at 100.0 µM 93% | [7]; [18] 99% | [7]; at 50.0 µM 98.7% | [8]; at 11.0 µM 98% | [8]; at 33.0 µM 99% | [8]; at 100.0 µM 88%
inactive: [13]; at 1.2 µM -5% | [13]; at 3.7 µM 1% | [10]; at 1.2 µM 0% | [10]; at 3.7 µM 3% | [10]; at 11.0 µM 10% | [10]; at 33.0 µM 13% | [10]; at 100.0 µM -2% | [14]; at 1.2 µM -1% | [14]; at 3.7 µM 9% | [11]; at 1.2 µM 4% | [11]; at 3.7 µM 40% | [11]; [17] 19% | [12]; at 1.2 µM -1% | [12]; at 3.7 µM 21% | [12]; [17] 4% | [15]; at 1.2 µM 0% | [15]; at 3.7 µM 20% | [16]; [17] 6% | [2]; [17] 2% | [3]; at 1.2 µM -1% | [3]; at 3.7 µM 9% | [3]; [17] -1% | [5]; at 1.2 µM 0% | [5]; at 3.7 µM 11% | [6]; at 1.2 µM 1% | [6]; at 3.7 µM 15% | [7]; [17] 7% | [8]; at 1.2 µM 7% | [8]; at 3.7 µM 53%
